# Laboratory results: PubChem BioAssay (Tox21)
# Inconclusive results are not listed. A number with no mark means an inactive call. Active and inactive are the calls of the source. The call rests on the fitted dose curve.
# Test: p53 small molecule agonists, cell-based qHTS assay with human liver microsomes: qHTS cell viability counter screen (AID 1963579); further: nearly all actives have a fitted effect of over 45% in size
# Conditions: p53RE-bla HCT-116 viability, ATP luminescence, 16 h, HLM; series mostly up to 66 µM; activity change, negative = cytotoxicity: at the top concentration
# Text: National Center for Advancing Translational Sciences [NCATS]
# Division of Preclinical Innovation [DPI]
# U.S. Environmental Protection Agency [EPA]
# National Institutes of Environmental Health Sciences [NIEHS]
# National Toxicology Program [NTP]
# U.S. Food and Drug Administration [FDA]
# p53, a tumor suppressor protein, is activated following cellular insult, including DNA damage and other cellular stresses. The activation of p53 regulates cell fate by inducing DNA repair, cell cycle arrest, apoptosis, or cellular senescence. The activation of p53, therefore, is a good indicator of DNA damage and other cellular stresses. […] The activation of the reporter gene under culture conditions can be detected by fluorescence intensity. This cell line was used to screen the Tox21 10K compound library in the condition of presence of human liver microsomes and to identify agonists that activate the p53 signaling pathway after in vitro metabolic activation (Ooka et al., Archive of Toxicology 96:1975-1987, 2022).
# Tox21 Assay Protocol Summary:
# The p53RE-bla cells were dispensed at 4,000cells/3ul/well in 1536-well black-clear bottom plates. After the assay plates were incubated at 37 C, 5% CO2 incubator for 5 hours, 23 nL of compounds dissolved in DMSO, positive controls or DMSO only was transferred to the assay plate. Following compound addition, 3 uL of human liver microsomes (XenoTech, Kansas City, KS) at final concentration of 0.5 mg/mL and 1uL of B-Nicotinamide adenine dinucleotide 2'-phosphate (NADPH) at final concentration of 0.5 mg/mL were transferred to the assay plate. The plates were incubated at 37 C for 16 hours. 1 uL of LiveBLAzer detection mixture was added to each well and the plates were incubated at room temperature in the dark for 2 h. Fluorescence intensity at 460 and 530 nm emission and 405 nm excitation were measured by an Envision plate reader. For cell viability readout that measures cytotoxicity, 4 ul/well of CellTiter-Glo reagent was added into the assay plates using a Flying Reagent Dispenser. After 30 min incubation at room temperature, the luminescence intensity in the plates was measured using a ViewLux plate reader.
# On the % scale 0 is the no-effect control and ±100 the full control effect.
SMILES,"activity change, negative = cytotoxicity",Potency
Cc1cc(C)cc(OCC2CNC(=O)O2)c1 (stereo not given),0.21% [at 30.3 µM],–
COc1ccc2cc(C=O)ccc2c1,1.04% [at 30.3 µM],–
C[C@@H]1CCC[C@H](C)N1CCCC(O)(c1ccccc1)c1ccccn1 (stereo not given in full),11.1% [at 30.3 µM],–
CC(=O)CC(C)(C)C1CCCCC1,10.9%,–
O=S(=O)(O)c1ccc(N=Nc2c(O)ccc3cc(S(=O)(=O)O)ccc23)cc1,–,inactive
C=CC(C)CCC=C(C)C (stereo not given),-15.5%,–
CC(CO)c1ccccc1 (stereo not given),2.28%,–
CCC(=O)Nc1cccc(N)c1,-6.02%,–
CN(CC1(C)CCCO1)S(=O)(=O)c1ccc(Cl)c(S(N)(=O)=O)c1 (stereo not given),8.61% [at 30.3 µM],–
CCN(CC)S(=O)(=O)c1ccc(C(=O)O)cc1,-0.967% [at 30.3 µM],–
CN(C)c1ccc(C(=N)c2ccc(N(C)C)cc2)cc1,–,inactive
O=C1OC2(c3ccc(O)cc3Oc3cc(O)ccc32)c2ccccc21,–,inactive
COC(=O)c1sccc1S(N)(=O)=O,0.993%,–
NC(=O)c1cccc([N+](=O)[O-])c1,1.33%,–
CC(C)CC=O,4.3%,–
O=C(c1ccc2c(c1)C(=O)OC2=O)c1ccc2c(c1)C(=O)OC2=O,10.5%,–
OC1(c2ccc(Cl)cc2)CCNCC1,4.95% [at 30.3 µM],–
CC(C)C(=O)OC(=O)C(C)C,-0.592%,–
COc1ccc2nc(N)sc2c1,–,inactive
Cc1ccc(S(=O)(=O)NC(=O)NC2CCCC2)cc1,6.61% [at 30.3 µM],–

SMILES,"activity change, negative = cytotoxicity",Potency
CC(=O)CC(C)=O,9%,–
O=C(O)c1ccc(O)cc1O,-7.95%,–
OCC(CO)(CBr)CBr,–,inactive
C[n+]1ccn(Cc2ccccc2)c1,-5.47%,–
Cc1c(N)cccc1C(F)(F)F,-12.3% [at 30.3 µM],–
OC[C@H]1O[C@@H](O[C@H]2[C@H](O)[C@@H](O)[C@H](O)O[C@@H]2CO)[C@H](O)[C@@H](O)[C@H]1O,-5.14%,–
COc1cc(C)c(Cc2cnc(N)nc2N)cc1OC,15.3% [at 30.3 µM],–
COC(OC)C(C)c1ccccc1 (stereo not given),1.85%,–
Cc1cccc(Cl)c1,-9.16%,–
ClC(c1ccccc1)(c1ccccc1)c1ccccc1,-16.1%,–
Cc1cc(C)cc(N)c1,-2.06%,–
CCCCCCCN,4.68%,–
CCO/C([O-])=N/c1c[n+](N2CCOCC2)no1,-0.866% [at 30.3 µM],–
Cc1occc1S,2.03%,–
NS(=O)(=O)c1ccc(N2CCCCS2(=O)=O)cc1,0.398% [at 30.3 µM],–
C=C1C[C@]23C[C@@]1(O)CC[C@H]2[C@@]12C=C[C@H](O)[C@@](C)(C(=O)O1)[C@H]2[C@@H]3C(=O)O,–,inactive
CO[C@@]1(NC(=O)C(C(=O)O)c2ccc(O)cc2)C(=O)N2C(C(=O)O)=C(CSc3nnnn3C)CO[C@@H]21 (stereo not given in full),-6.16% [at 30.3 µM],–
OCCNCCO,–,inactive
COC(=O)c1ccc(C)cc1C1=NC(C)(C(C)C)C(=O)N1 (stereo not given),-0.978%,–
Cc1cc(C)c(N=Nc2c(O)c(S(=O)(=O)O)cc3cc(S(=O)(=O)O)ccc23)cc1C,0.236% [at 5.99 µM],–
